Assay [1] can be described thus: optical density shifts of acrAB sulA E. coli – strain DRC41, OD650, 48 h, E. coli filamentation inducer project, primary screen (AID 1152).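 Further: E. coli MC1000 strain DRC41 lacking acrAB efflux pump and sulA.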 The note with it: higher = more signal, called active from +8 up or from −8 down.
Assay [2] can be described thus: probe aLefty1 binding on compound microarray – biochemical, small-molecule microarray, 635/667 nm fluorescence, primary screen (AID 1153).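 Further: score merges spot fluorescence with signal-to-noise ratio from the scanned slide images.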 Particulars: higher = more signal.
The nature of assay [3]: plasmodial surface anion channel blockers, osmotic lysis – cell-based, P. falciparum Indochina, OD700, 1 h, primary screen (AID 1154). The note with it: P. falciparum Indochina infected RBC osmotic lysis, higher = more signal, called active from +8 up or from −8 down.
Assay [4] in a line: plasmodial surface anion channel blockers, osmotic lysis – cell-based, P. falciparum Indochina, OD700, 2 h, primary screen (AID 1155).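 Further: lysis reports solute entry through the parasite surface anion channel PSAC.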 The note with it: P. falciparum Indochina infected erythrocytes, higher = more signal, called active from +8 up or from −8 down.
Assay [5] is described as follows: changes in parasitized red cell lysis, either direction – P. falciparum Indochina, OD700, 3 h, PSAC antagonist project, primary screen (AID 1156). Particulars: P. falciparum-infected erythrocytes, osmotic lysis, higher = more signal, called active from +8 up or from −8 down.
Assay [6] is described as follows: plasmodial surface anion channel blockers, osmotic lysis – cell-based, P. falciparum Indochina, OD700, 18 h, primary screen (AID 1157). The note with it: P. falciparum Indochina infected erythrocytes, osmotic lysis OD700, 18 h; higher = more signal, called active from +8 up or from −8 down.
A short description of assay [7]: S6 kinase pathway phospho-S6 level changes – cell-based, A549, cytoblot, luminescence, serum-stimulated, primary screen (AID 1158).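 Further: serum-stimulated A549 lung adenocarcinoma cells; signal is phosphorylated S6 detected by cytoblot immunostaining with HRP secondary.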 Particulars: 5 h, higher = more signal.
In assay [8] the target is NADPH oxidase 2 (Homo sapiens) (UniProt P04839). Description: compounds shifting NOX2 Amplex Red fluorescence – cell-based, HEK293-NOX2, PMA-stimulated, NOX inhibitor project, primary screen (AID 1159). Further: test concentration not given here. The note with it: 45 min, higher = more signal, called active from +8 up or from −8 down.
Sequence of NADPH oxidase 2 (Homo sapiens) (P04839 whole entry, looked up): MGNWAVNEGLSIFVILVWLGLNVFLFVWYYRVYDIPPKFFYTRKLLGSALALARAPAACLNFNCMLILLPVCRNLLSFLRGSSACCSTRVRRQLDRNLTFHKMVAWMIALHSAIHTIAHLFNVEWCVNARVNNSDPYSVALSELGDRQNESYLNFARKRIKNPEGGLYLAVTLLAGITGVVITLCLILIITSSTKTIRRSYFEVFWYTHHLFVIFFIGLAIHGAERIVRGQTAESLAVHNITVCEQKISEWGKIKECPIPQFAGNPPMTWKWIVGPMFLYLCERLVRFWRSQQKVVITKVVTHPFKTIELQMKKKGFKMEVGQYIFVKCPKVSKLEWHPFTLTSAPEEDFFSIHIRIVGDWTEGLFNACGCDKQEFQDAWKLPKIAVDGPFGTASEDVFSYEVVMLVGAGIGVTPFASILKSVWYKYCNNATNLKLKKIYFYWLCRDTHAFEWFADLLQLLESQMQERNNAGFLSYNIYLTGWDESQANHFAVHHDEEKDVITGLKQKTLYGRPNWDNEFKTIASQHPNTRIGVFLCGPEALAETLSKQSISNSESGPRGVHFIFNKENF
The target in assay [9] is NADPH oxidase 4 (Homo sapiens) (UniProt Q9NPH5). Put plainly: compounds shifting NOX4 Amplex Red fluorescence – cell-based, HEK293-NOX4, tetracycline-induced, NOX inhibitor project, primary screen (AID 1160). The note with it: HEK293-NOX4, Amplex Red H2O2 fluorescence, 45 min; higher = more signal, called active from +8 up or from −8 down.
Sequence of NADPH oxidase 4 (Homo sapiens) (Q9NPH5 whole entry, looked up): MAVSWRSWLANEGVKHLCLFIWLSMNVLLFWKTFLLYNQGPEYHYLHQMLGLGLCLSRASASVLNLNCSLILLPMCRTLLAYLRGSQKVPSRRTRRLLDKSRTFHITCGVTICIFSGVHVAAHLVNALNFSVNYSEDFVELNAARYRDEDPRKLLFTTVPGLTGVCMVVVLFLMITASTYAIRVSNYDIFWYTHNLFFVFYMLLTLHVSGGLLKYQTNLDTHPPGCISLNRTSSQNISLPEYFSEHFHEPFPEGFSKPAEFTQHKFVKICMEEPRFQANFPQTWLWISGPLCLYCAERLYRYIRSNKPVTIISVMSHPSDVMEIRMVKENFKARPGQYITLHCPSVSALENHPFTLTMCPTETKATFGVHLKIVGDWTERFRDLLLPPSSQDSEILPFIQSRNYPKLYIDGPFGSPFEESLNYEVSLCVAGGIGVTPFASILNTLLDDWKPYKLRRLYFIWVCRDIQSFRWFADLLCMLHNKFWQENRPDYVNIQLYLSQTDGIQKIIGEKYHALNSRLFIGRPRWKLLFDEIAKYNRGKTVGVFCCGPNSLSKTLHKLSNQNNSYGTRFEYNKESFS
The target in assay [10] is NADPH oxidase 5 (Homo sapiens) (UniProt Q96PH1). Put plainly: compounds shifting NOX5 Amplex Red fluorescence – cell-based, HEK293-NOX5, NOX inhibitor project, primary screen (AID 1161). The note with it: HEK293-NOX5, ionomycin, 45 min, higher = more signal.
Sequence of NADPH oxidase 5 (Homo sapiens) (Q96PH1 whole entry, looked up): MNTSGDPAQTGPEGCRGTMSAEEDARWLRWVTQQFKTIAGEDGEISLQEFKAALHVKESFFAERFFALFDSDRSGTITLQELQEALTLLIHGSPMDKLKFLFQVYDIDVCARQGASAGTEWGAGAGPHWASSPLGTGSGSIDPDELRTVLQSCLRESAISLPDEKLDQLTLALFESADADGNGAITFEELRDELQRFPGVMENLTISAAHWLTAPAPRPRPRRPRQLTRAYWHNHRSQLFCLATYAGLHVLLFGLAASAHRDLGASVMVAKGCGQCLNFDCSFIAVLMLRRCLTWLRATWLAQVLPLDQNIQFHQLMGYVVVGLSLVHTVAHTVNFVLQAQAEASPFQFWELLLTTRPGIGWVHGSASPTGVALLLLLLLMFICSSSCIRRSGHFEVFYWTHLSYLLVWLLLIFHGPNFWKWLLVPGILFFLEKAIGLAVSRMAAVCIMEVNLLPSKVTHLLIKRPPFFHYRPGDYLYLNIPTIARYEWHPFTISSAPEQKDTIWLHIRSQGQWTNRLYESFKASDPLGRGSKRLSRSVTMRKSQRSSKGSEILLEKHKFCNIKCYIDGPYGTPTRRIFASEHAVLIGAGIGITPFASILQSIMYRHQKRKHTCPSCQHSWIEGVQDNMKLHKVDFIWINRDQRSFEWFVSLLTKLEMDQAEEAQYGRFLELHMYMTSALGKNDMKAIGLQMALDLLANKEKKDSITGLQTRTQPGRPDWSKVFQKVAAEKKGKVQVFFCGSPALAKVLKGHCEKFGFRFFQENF
Assay [11] can be described thus: compound effects on lung adenocarcinoma cell viability – A549, calcein-AM fluorescence, 48 h, basal, profiling panel (AID 1162). Further: test concentration not given here. The note with it: higher = more signal.
The nature of assay [12]: compound effects on differentiated 3T3-L1 adipocyte viability – cell-based, 3T3-L1 adipocytes, calcein-AM fluorescence, 48 h, basal, profiling panel (AID 1163). Further: test concentration not given here. The note with it: 3T3-L1 adipocytes viability, higher = more signal.
Assay [13] is described as follows: compound effects on hepatocellular carcinoma cell viability – HepG2, calcein-AM fluorescence, 48 h, basal, profiling panel (AID 1164). Further: test concentration not given here. Particulars: higher = more signal.
Assay [14] in a line: compound effects on multiple myeloma cell viability – MM1S, calcein-AM fluorescence, 48 h, basal, profiling panel (AID 1165).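 Further: viability of MM1S multiple myeloma cells under basal unstimulated conditions; test concentration not given here.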 The note with it: higher = more signal.
The nature of assay [15]: calcein-AM signal in unstimulated myeloma cells – cell-based, calcein-AM fluorescence, 48 h, PK04 Diversity Set, profiling panel (AID 1166).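 Further: cells grown under basal conditions without added stimulus; test concentration not given here.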 Particulars: RPMI8226 myeloma viability, higher = more signal.
Assay [16] is described as follows: JC-1 mitochondrial signal, unstimulated HepG2 cells – cell-based, JC-1 fluorescence, 24 h, 100 nL compound, profiling panel (AID 1167). Further: test concentration not given here. The note with it: HepG2 mitochondrial potential, higher = more signal.
Assay [17] is described as follows: JC-1 mitochondrial signal, unstimulated adipocytes – cell-based, JC-1 fluorescence, 3T3-L1 adipocytes, 24 h, 100 nL compound, profiling panel (AID 1168). Further: test concentration not given here. Particulars: JC-1 mitochondrial fluorescence, higher = more signal, called active from +8 up or from −8 down.
Assay [18] in a line: JC-1 mitochondrial signal, unstimulated myeloma cells – cell-based, JC-1 fluorescence, RPMI8226, 24 h, 100 nL compound, profiling panel (AID 1169). Further: test concentration not given here. Particulars: JC-1 mitochondrial potential fluorescence, higher = more signal.
A short description of assay [19]: JC-1 mitochondrial signal, unstimulated MM1S myeloma – cell-based, JC-1 fluorescence, 24 h, 100 nL compound, profiling panel (AID 1170). Further: test concentration not given here. The note with it: MM1S mitochondrial potential, higher = more signal.
Assay [20] can be described thus: resazurin metabolic signal in A549 cells – cell-based, resazurin fluorescence, 24 h, PK04 Diversity Set, profiling panel (AID 1171). Further: test concentration not given here. Particulars: A549 viability, higher = more signal, called active from +8 up or from −8 down. On the technique in general: The colour change of resazurin is a common sign of viable cells or microbes.

The structures appear in SMILES notation. Calls of active or inactive are those of the source.

With `COC(=O)[C@@]1(Cc2ccccc2)[C@H]2c3cc(C(=O)N4CCCC4)n(Cc4ccsc4Br)c3C[C@H]2CN1C(=O)c1ccccc1`, the z-score was -1.82 (inactive) in [1]; 7 (inactive) in assay [3]; 1.07 (inactive) in [4]; 1.04 (inactive) in [5]; 1.03 (inactive) in assay [6]; -0.215 in assay [7]. In addition, the z-score in [8] is 0.0188 (inactive); in assay [9], 0.707 (inactive); in assay [10] it was -2.92; in assay [11] it was -0.991; in assay [12], 0.213; in assay [13] it was -0.248. The z-score was -1.54 in [14]; -3.59 in assay [15]; 1.6 in assay [16]; -0.205 (inactive) in assay [17]; -0.804 in [18]; -1.23 in [19]. The z-score in assay [20] was -0.9 (inactive). The same molecule returned a composite z-score in [2] of 0.451.
For the molecule `O=C1O[C@@H](c2ccccc2)[C@@H](c2ccccc2)N2[C@@H](c3ccccc3OCCO)[C@]3(C(=O)Nc4ccc(C#CCCO)cc43)[C@@H](C(=O)Nc3nc4ccccc4s3)[C@H]12`, the z-score in assay [1] is 1.4 (inactive); in assay [3], 2.06 (inactive); in assay [4], 3.56 (inactive); in assay [5], 1.59 (inactive); in [6], 1.72 (inactive); in assay [7] it was 0.206. In addition, the z-score in assay [8] was 1.3 (inactive); in assay [9], 0.352 (inactive); in assay [10], 1.23; in assay [11], 1.02; in assay [12] it was 0.0714; in [13], 0.702. Besides, the z-score in assay [14] is -0.264; in assay [15], -1.55; in [16], -2.29; in assay [17] it was 0.856 (inactive); in [18], -1.13; in assay [19], -1.33. Besides, the z-score in assay [20] was 0.2 (inactive). The composite z-score in assay [2] is 0.13.
In the case of `Cc1ccc(C(C)CC(O)C2C=CC3C(=O)N(c4ccccc4)C(=O)C3N2Nc2ccc(C(C)C)cc2)o1` (stereo not given), the z-score in assay [1] is -1.84 (inactive); in assay [3], 1.45 (inactive); in [4], 0.871 (inactive); in assay [5] it was 0.948 (inactive); in assay [6], 0.631 (inactive); in [7], -1.31. Also, the z-score in [8] was -0.831 (inactive); in assay [9] it was -2.34 (inactive); in assay [10] it was -3.53; in assay [11], -1.12; in [12] it was -0.279; in [13], 0.137. The z-score is -1.41 in assay [14]; -1.19 in assay [15]; -2.29 in assay [16]; -1.44 (inactive) in [17]; -0.778 in [18]; 0.772 in [19]. Moreover, the z-score in assay [20] is -0.634 (inactive). This molecule also gave a composite z-score in assay [2] of 0.629.
As for `CCOC(=O)C[C@H]1[C@H](OC(=O)c2ccc(-c3ccccc3)cc2)[C@@H](NC(=O)c2ccc3ccccc3n2)c2cc(OCCCO)ccc2N1C(=O)c1ccccc1`, the z-score in assay [1] was -0.715 (inactive); in [3], 0.18 (inactive); in assay [4] it was -0.168 (inactive); in assay [5], -0.571 (inactive); in assay [6], 0.261 (inactive); in [7], 0.893. For the same molecule, the z-score in assay [8] was -0.59 (inactive); in assay [9], -1.72 (inactive); in assay [10], -1.04; in assay [11], -1.05; in assay [12] it was 0.312; in [13], -0.677. Moreover, the z-score in [14] is 0.23; in assay [15] it was -0.248; in assay [16], 1.35; in assay [17], -0.248 (inactive); in [18], 0.224; in [19] it was 0.0802. Besides, in assay [20], the z-score is 0.0216 (inactive). In addition, the composite z-score in [2] amounted to 0.0367.
Consider `Cc1ccc(S[C@]2(C(=O)NCC(F)(F)F)CC(=O)N(Cc3ccccc3)[C@@H]2c2ccc(CO)cc2)cc1`, for which the z-score in [1] was -0.009 (inactive); in [3], 1.6 (inactive); in assay [4], -0.821 (inactive); in [5], 1.56 (inactive); in assay [6], -1.73 (inactive); in [7], 1.98. Besides, the z-score is -0.599 (inactive) in [8]; 0.488 (inactive) in [9]; -1.68 in assay [10]; 0.149 in [11]; 0.787 in assay [12]; -0.479 in [13]. The z-score is 0.0646 in [14]; -1.28 in [15]; 0.0177 in assay [16]; -0.291 (inactive) in [17]; 0.871 in [18]; -0.686 in [19]. For the same molecule, the z-score in assay [20] was 0.42 (inactive). This molecule had a composite z-score in [2] of 0.0413.
Take `Cc1ccc(S[C@]2(C(=O)NC(C)C)CC(=O)N(Cc3ccccc3C(F)(F)F)[C@@H]2c2ccc(CO)cc2I)cc1`: the z-score in [1] is 0.346 (inactive); in assay [3], 11.2 (active); in assay [4] it was 0.141 (inactive); in assay [5] it was 1.03 (inactive); in assay [6], -0.945 (inactive); in assay [7] it was 2.05. The z-score in assay [8] was 0.95 (inactive); in [9] it was -3.44 (inactive); in assay [10], -1.78; in [11], 0.0252; in assay [12], 0.384; in assay [13], -0.933. The z-score in assay [14] is -2.38; in assay [15], -3.2; in [16], -0.361; in assay [17] it was -0.123 (inactive); in assay [18], -0.399; in assay [19] it was -2.48. In addition, the z-score in assay [20] is 1.32 (inactive). For the same molecule, the composite z-score in [2] stood at 0.135.
Take `C[C@]1(C(=O)NCCN2CCOCC2)c2ccccc2C(=O)N(Cc2ccc(OC(F)(F)F)cc2)[C@H]1c1ccc(CO)cc1`: the z-score is 0.0793 (inactive) in assay [1]; 6.9 (inactive) in [3]; 0.621 (inactive) in [4]; 3.05 (inactive) in assay [5]; 0.327 (inactive) in [6]; -0.173 in assay [7]. Further, the z-score in assay [8] is 0.752 (inactive); in assay [9], 1.19 (inactive); in [10], 0.0149; in assay [11], 0.742; in assay [12], -0.352; in assay [13] it was 0.342. For the same molecule, the z-score in [14] is -0.285; in [15] it was 0.0667; in [16], 3.08; in assay [17] it was -0.446 (inactive); in [18], -0.275; in assay [19], -0.609. Moreover, the z-score in assay [20] is 0.354 (inactive). The molecule further returned a composite z-score in [2] of -0.0523.
Regarding `O=C(O)[C@]1(Cc2ccccc2)N=C(c2ccc(OCCCO)cc2)O[C@@H]1c1ccccc1`, the z-score in assay [1] was 0.585 (inactive); in [3], 5.03 (inactive); in assay [4] it was -0.125 (inactive); in [5] it was -1.2 (inactive); in assay [6], 0.0743 (inactive); in [7], -0.174. In addition, the z-score in [8] was 0.26 (inactive); in assay [9] it was 0.674 (inactive); in [10], 0.914; in assay [11], 1.07; in assay [12], -1.44; in [13], 0.493. In addition, the z-score was 0.427 in [14]; 0.261 in assay [15]; -0.121 in assay [16]; 0.766 (inactive) in assay [17]; -0.833 in [18]; -0.38 in [19]. Moreover, the z-score in assay [20] was 0.455 (inactive). In [2], this molecule registered a composite z-score of 0.104.

Source of the values: PubChem BioAssay.
